Values without a mark were called inactive. For part of these data: Entries with a potency or affinity are not part of this list. Activity calls are given as the source filed them. Unless noted, no rule for the calls is given here.

Assay [1] in a line: antimalarial activity against Dd2 strain (AID 2302;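 active = growth inhibition above 50% at the single 2 µM test dose, taken to imply half-maximal potency below 2 µM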;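 also: 0% = DMSO untreated growth and 100% = chloroquine plus artemisinin killed control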). Conditions: P. falciparum Dd2 in RBCs, LDH growth readout, 72 h; at 2 µM; hits give high values.
Assay [2] in a line: human hepatoma cell viability loss – ATP luminescence, cytotoxicity control for P. falciparum antimalarial project, primary screen (AID 2303;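 active = inhibition above 50%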;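 also: 0% = DMSO wells and 100% = digitonin-killed cells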). Conditions: HepG2 viability, 24-48 h, at 10 µM, hits give high values.
In assay [3] the target is L-lactate dehydrogenase (Plasmodium falciparum (isolate CDC / Honduras)) (UniProt Q27743). Description: PfLDH activity inhibition – cell lysate, 3D7 strain, counter-screen for P. falciparum growth inhibition project (AID 2304).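 Also: 0% = vehicle and 100% = reference inhibitor.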 Particulars: P. falciparum 3D7 crude extract, LDH APAD/NBT absorbance; at 2 µM; hits give high values.
A short description of assay [4]: inhibition of 3D7 malaria parasite growth – strain 3D7 (AID 2306).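 Also: 0% = DMSO wells and 100% = chloroquine plus artemisinin control wells.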 Conditions: P. falciparum 3D7 erythrocytic growth, LDH absorbance, 72 h; at 2 µM; hits give high values.
The target of assay [5] is Calcium-dependent protein kinase 1 (Plasmodium falciparum (isolate 3D7)) (UniProt P62344). Put plainly: PfCDPK1 kinase inhibitors, biochemical, TCAMS library (AID 1159585; cut-off not given, nearly all actives have IC50 up to about 0.98 µM;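 also: inhibitors leave more ATP so luminescence rises with inhibition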). Particulars: recombinant PfCDPK1, Kinase-Glo ATP depletion luminescence.
For assay [6], the target named is Plasmodium falciparum protein kinase 6 (PK6, PF3D7_1337100) (UniProt Q8IDW1). Put plainly: PfPK6 kinase inhibitors, biochemical, TCAMS library (AID 1159586). Conditions: recombinant PfPK6, Kinase-Glo ATP depletion luminescence.
The target of assay [7] is Protein kinase 7 (PK7), Plasmodium falciparum 3D7 (PF3D7_0213400) (UniProt Q7YTF7). Put plainly: inhibition of Plasmodium PK7 catalytic activity – biochemical, TCAMS antimalarial set, Kinase-Glo luminescence (AID 1159587). Conditions: recombinant PfPK7, Kinase-Glo ATP depletion luminescence.
Assay [8] deals with Calcium-dependent protein kinase 4 (Plasmodium falciparum (isolate 3D7)) (UniProt Q8IBS5). Put plainly: PfCDPK4 kinase inhibitors, biochemical, TCAMS library (AID 1159588; cut-off not given, nearly all actives have IC50 up to about 0.91 µM). Particulars: recombinant PfCDPK4, Kinase-Glo ATP depletion luminescence.
Chain of Calcium-dependent protein kinase 4 (Plasmodium falciparum (isolate 3D7)) (Q8IBS5 whole entry, looked up): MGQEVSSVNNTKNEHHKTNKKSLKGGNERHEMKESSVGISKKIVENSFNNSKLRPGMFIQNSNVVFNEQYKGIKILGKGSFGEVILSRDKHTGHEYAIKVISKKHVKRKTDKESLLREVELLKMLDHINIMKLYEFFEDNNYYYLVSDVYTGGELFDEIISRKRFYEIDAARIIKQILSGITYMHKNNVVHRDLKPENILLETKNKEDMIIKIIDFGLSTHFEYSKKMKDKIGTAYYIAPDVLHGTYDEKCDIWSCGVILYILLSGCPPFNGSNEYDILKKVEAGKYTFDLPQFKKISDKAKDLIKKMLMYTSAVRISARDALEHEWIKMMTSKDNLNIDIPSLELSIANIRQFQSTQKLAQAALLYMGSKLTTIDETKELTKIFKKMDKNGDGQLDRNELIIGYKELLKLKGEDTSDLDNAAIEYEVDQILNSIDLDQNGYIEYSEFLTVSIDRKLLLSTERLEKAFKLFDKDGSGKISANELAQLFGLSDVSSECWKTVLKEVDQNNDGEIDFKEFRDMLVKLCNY

Chain of L-lactate dehydrogenase (Plasmodium falciparum (isolate CDC / Honduras)) (Q27743 whole entry, looked up): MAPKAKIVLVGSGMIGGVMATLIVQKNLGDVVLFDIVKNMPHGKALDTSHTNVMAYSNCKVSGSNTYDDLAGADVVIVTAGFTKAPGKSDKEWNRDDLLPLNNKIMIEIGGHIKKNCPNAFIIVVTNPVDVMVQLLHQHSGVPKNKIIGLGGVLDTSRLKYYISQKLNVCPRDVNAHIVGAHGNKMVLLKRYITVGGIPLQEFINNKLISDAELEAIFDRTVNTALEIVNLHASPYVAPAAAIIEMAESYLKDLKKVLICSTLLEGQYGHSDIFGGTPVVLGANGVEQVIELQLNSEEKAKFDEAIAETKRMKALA
Chain of Plasmodium falciparum protein kinase 6 (PK6, PF3D7_1337100) (Q8IDW1 1-305): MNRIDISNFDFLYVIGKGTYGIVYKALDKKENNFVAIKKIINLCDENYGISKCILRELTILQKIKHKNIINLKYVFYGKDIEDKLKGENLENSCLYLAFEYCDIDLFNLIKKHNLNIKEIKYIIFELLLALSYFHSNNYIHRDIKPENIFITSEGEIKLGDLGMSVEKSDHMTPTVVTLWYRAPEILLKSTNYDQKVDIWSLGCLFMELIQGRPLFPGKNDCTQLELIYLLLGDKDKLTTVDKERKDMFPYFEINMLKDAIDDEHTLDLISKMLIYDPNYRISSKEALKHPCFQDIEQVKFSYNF
Chain of Calcium-dependent protein kinase 1 (Plasmodium falciparum (isolate 3D7)) (P62344 whole entry, looked up): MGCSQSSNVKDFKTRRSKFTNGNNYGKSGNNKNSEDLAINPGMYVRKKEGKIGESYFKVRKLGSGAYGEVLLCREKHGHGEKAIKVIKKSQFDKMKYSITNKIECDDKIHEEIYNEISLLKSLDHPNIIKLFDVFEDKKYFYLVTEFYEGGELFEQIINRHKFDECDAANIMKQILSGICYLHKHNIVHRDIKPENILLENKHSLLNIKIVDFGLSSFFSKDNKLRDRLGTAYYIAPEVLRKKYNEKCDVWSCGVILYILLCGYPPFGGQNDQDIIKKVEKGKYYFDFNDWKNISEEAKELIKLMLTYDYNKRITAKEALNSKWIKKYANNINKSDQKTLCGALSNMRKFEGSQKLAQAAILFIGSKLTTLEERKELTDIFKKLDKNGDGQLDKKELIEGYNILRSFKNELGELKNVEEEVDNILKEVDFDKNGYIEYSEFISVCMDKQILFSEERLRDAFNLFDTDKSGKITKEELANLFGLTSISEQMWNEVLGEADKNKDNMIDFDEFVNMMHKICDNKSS
Chain of Protein kinase 7 (PK7), Plasmodium falciparum 3D7 (PF3D7_0213400) (Q7YTF7 1-343): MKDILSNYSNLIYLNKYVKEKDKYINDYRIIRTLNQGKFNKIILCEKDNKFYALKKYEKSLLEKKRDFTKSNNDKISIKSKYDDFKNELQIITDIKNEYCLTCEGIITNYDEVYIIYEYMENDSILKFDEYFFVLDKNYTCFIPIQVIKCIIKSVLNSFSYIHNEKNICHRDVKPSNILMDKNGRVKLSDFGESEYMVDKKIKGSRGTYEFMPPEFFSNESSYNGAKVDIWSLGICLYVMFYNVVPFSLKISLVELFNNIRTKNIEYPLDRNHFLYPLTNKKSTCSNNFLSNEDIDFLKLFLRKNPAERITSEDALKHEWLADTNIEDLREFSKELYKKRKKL

As for `Cc1csc2nc(-c3ccccn3)nc(Nc3ccc4ncsc4c3)c12`, the growth inhibition in assay [1] is 91% (active); in assay [4], 85% (active). Also, the results for the inhibition in assay [2] and in assay [3] were -3% and 3%, respectively. Further, the outcome in assay [5], in assay [6], in assay [7] and in assay [8] was inactive.
Regarding `Cc1csc(-c2nc(NCc3cccnc3)ncc2-c2ccsc2)n1`, the growth inhibition in assay [1] is 74% (active); in assay [4], 87% (active). The inhibition in assay [2] was -5%; in assay [3] it was -1%. Besides, the outcome in assay [5], in assay [6], in assay [7] and in assay [8] was inactive.
In the case of `CC(=O)c1sc(NC(=O)Nc2ccc(C)cc2C)nc1C`, the figures for the growth inhibition in assay [1] and in assay [4] were 68% (active) and 96% (active), respectively. Further, the inhibition in assay [2] is 5%; in assay [3] it was 0%. Also, the result in assay [5], in assay [6], in assay [7] and in assay [8] was inactive.
Turning to `CCOc1ccc(C(C)NC(=O)C2COc3ccccc3O2)cc1OCC` (stereo not drawn), the growth inhibition in assay [1] is 100% (active); in assay [4], 101% (active). In addition, the results for the inhibition in assay [2] and in assay [3] were -4% and 1%, respectively. For the same compound, the outcome in assay [5], in assay [6], in assay [7] and in assay [8] was inactive.
With `COc1ccc(-c2cc(-c3nc4ccc(C(=O)N5CCOCC5)cc4[nH]3)c(=O)n(C)c2)cc1OC`, the figures for the growth inhibition in assay [1] and in assay [4] were 95% (active) and 93% (active), respectively. Also, the inhibition in assay [2] is 6%; in assay [3], 4%. Moreover, the result in assay [5], in assay [6], in assay [7] and in assay [8] was inactive.
Take `CC(=O)c1ccc(-c2ccc(C(=O)NCCCCN3CCC(c4ccc5c(c4O)CCCC5)CC3)cc2)cc1`: the values for the growth inhibition in assay [1] and in assay [4] were 83% (active) and 100% (active), respectively. Also, the inhibition in assay [2] was 87% (active); in assay [3], 1%. Further, the outcome in assay [5], in assay [6], in assay [7] and in assay [8] was inactive.
Regarding `Cn1c(-c2ccccc2)cc2c3c(=O)cc(C(F)(F)F)[nH]c3ccc21`, the figures for the growth inhibition in assay [1] and in assay [4] were 49% and 95% (active), respectively. Besides, the inhibition in assay [2] was 21%; in assay [3], -1%. The outcome in assay [5], in assay [6], in assay [7] and in assay [8] was inactive.
Regarding `COc1ccc(C(=O)NC(c2ccc(Cl)cc2Cl)c2cc(Cl)c3cccnc3c2O)cc1` (stereo not drawn), the growth inhibition in assay [1] was 48%; in assay [4], 84% (active). For the same compound, the inhibition in assay [2] was 46%; in assay [3], 2%. The result in assay [5], in assay [6], in assay [7] and in assay [8] was inactive.
Regarding `COc1cc2nc(SCCCC#N)n(C3CCCCCC3)c(=N)c2cc1OC`, the results for the growth inhibition in assay [1] and in assay [4] were 9% and 89% (active), respectively. For the same compound, the inhibition in assay [2] and in assay [3] was 0% throughout. Moreover, the outcome in assay [5], in assay [6], in assay [7] and in assay [8] was inactive.
For the compound `Nc1c2c(nc3ccc(C(=O)Nc4ccccc4)cc13)CCCC2`, the values for the growth inhibition in assay [1] and in assay [4] were 78% (active) and 100% (active), respectively. The inhibition is 20% in assay [2] and -3% in assay [3]. The result in assay [5], in assay [6], in assay [7] and in assay [8] was inactive.
As for `Nc1nc(Nc2cccc(Cl)c2)ncc1C(=O)NCc1ccncc1`, the growth inhibition in assay [1] is 29%; in assay [4], 98% (active). The inhibition in assay [2] was 3%; in assay [3] it was -5%. For the same compound, the outcome in assay [5], in assay [6], in assay [7] and in assay [8] was inactive.
As to `O=C(Nc1cccc(-c2nn3ncccc3c2-c2ccnc(Nc3ccc(N4CCOCC4)cc3)n2)c1)c1c(F)cccc1F`, the values for the growth inhibition in assay [1] and in assay [4] were 75% (active) and 101% (active), respectively. In addition, the inhibition in assay [2] was 75% (active); in assay [3] it was 7%. In addition, the result in assay [5], in assay [6], in assay [7] and in assay [8] was inactive.
As to `CCOC(=O)N1CCN(C(=O)Nc2ccc(Cl)cc2)CC1`, the growth inhibition is -2% in assay [1] and 92% (active) in assay [4]. Besides, the inhibition in assay [2] is 4%; in assay [3] it was 0%. For the same compound, the outcome in assay [5], in assay [6], in assay [7] and in assay [8] was inactive.
Regarding `CO/C(=C\C=C\c1cc2cc(Cl)c(Cl)cc2[nH]1)C(=O)NCCCN1CCN(C2CCCCC2)CC1`, the values for the growth inhibition in assay [1] and in assay [4] were 97% (active) and 99% (active), respectively. Further, the inhibition in assay [2] is 60% (active); in assay [3], -3%. The result in assay [5], in assay [6], in assay [7] and in assay [8] was inactive.
Consider `COc1ccc(N2CCN(CCCCNCc3ccc(NC(=O)c4cc(Cl)cc(Cl)c4)cc3)CC2)c(OC)c1`, for which the growth inhibition in assay [1] is 99% (active); in assay [4], 100% (active). The inhibition in assay [2] is 39%; in assay [3], 0%. Further, the outcome in assay [5], in assay [6], in assay [7] and in assay [8] was inactive.
Consider `COc1cc(NC(=O)c2c(-c3c(F)cccc3Cl)noc2C)c(OC)cc1Cl`, for which the growth inhibition is 17% in assay [1] and 89% (active) in assay [4]. The inhibition was -12% in assay [2] and 5% in assay [3]. Further, the outcome in assay [5], in assay [6], in assay [7] and in assay [8] was inactive.
In the case of `Cc1cc(C2CCN(CCCCNC(=O)c3ccc(NC(=O)c4ccc(Cl)cc4)cc3)CC2)c(C)cc1OC(C)C`, the growth inhibition in assay [1] is 92% (active); in assay [4] it was 100% (active). In addition, the inhibition was 22% in assay [2] and 7% in assay [3]. Moreover, the outcome in assay [5], in assay [6], in assay [7] and in assay [8] was inactive.
As for `COc1ccc(C2C(C(=O)OC3CCCC3)=C(C)NC3=C2C(=O)CCC3)cc1Br` (stereo not drawn), the figures for the growth inhibition in assay [1] and in assay [4] were 77% (active) and 94% (active), respectively. The inhibition in assay [2] was -2%; in assay [3], 5%. Moreover, the outcome in assay [5], in assay [6], in assay [7] and in assay [8] was inactive.
`Cc1cc(OCCCN2CCCCC2)ccc1NC(=O)COc1ccc(Cl)cc1C(=O)c1cc(Cl)cc(C#N)c1`: the growth inhibition in assay [1] was 16%; in assay [4], 93% (active). In addition, the inhibition in assay [2] is 28%; in assay [3] it was -8%. Also, the outcome in assay [5], in assay [6], in assay [7] and in assay [8] was inactive.
With `CCN(CC)CCN(Cc1ccc(-c2ccc(C(F)(F)F)cc2)cc1)C(=O)Cn1c(CCc2ccc(F)c(F)c2)nc(=O)c2ccccc21`, the growth inhibition in assay [1] was 62% (active); in assay [4], 99% (active). Moreover, the values for the inhibition in assay [2] and in assay [3] were 31% and 3%, respectively. Moreover, the result in assay [5], in assay [6], in assay [7] and in assay [8] was inactive.
For the compound `Fc1ccc2nccc(NN=Cc3ccccc3Cl)c2c1`, the growth inhibition was 39% in assay [1] and 100% (active) in assay [4]. The figures for the inhibition in assay [2] and in assay [3] were 3% and 0%, respectively. For the same compound, the result in assay [5], in assay [6], in assay [7] and in assay [8] was inactive.
